Source: the supplement of paper PMC13380429

Legend:
[1] = test system: Vero E6 infected with SARS-CoV-2; assay: morphology score (similarity to uninfected cells); higher = more like uninfected cells; conditions: 24 h
[2] = test system: Vero E6 infected with SARS-CoV-2; assay: SARS-CoV-2 infection rate relative to infected DMSO; higher = more infection, active = 60 or less; conditions: 24 h

In the case of `NS(=O)(=O)c1ccc(C(=O)O)cc1` [carzenide] (10 µM), the morphology score [1] is reported as 0.174 and the SARS-CoV-2 infection rate [2] is reported as 102% (inactive).
In the case of `C=C1CCN([C@H](C)[C@](O)(Cn2cncn2)c2ccc(F)cc2F)CC1` [efinaconazole] (10 µM), the morphology score [1] is reported as 0.162 and the SARS-CoV-2 infection rate [2] is reported as 92% (inactive).
In the case of `O=C1C[C@@H]2OCC=C3CN4CC[C@]56c7ccccc7N1[C@H]5[C@H]2[C@H]3C[C@H]46` [strychnine] (10 µM), the morphology score [1] is reported as 0.314 and the SARS-CoV-2 infection rate [2] is reported as 90% (inactive).
For `CC(C)N1CCN(c2ccc(OCC3COC(Cn4cncn4)(c4ccc(Cl)cc4Cl)O3)cc2)CC1` (configuration not stated) [terconazole] (0.833333 µM), the morphology score [1] was -0.0821 and the SARS-CoV-2 infection rate [2] was 106% (inactive).
For `Nc1nnc(-c2cccc(Cl)c2Cl)c(N)n1` [lamotrigine] (10 µM), the morphology score [1] was 0.0194 and the SARS-CoV-2 infection rate [2] was 110% (inactive).
For `O/N=C/c1ccc(-c2ccc(O)c(F)c2)c(Cl)c1O` (10 µM), the morphology score [1] was 0.342 and the SARS-CoV-2 infection rate [2] was 76.5% (inactive).
In the case of `Cc1c(C(N)=O)cc([N+](=O)[O-])cc1[N+](=O)[O-]` [dinitolmide] (10 µM), the morphology score [1] is reported as -0.0186 and the SARS-CoV-2 infection rate [2] is reported as 106% (inactive).
For `NC(=O)CCCCC1CCSS1` (configuration not stated) [lipoamide] (10 µM), the morphology score [1] was -0.0248 and the SARS-CoV-2 infection rate [2] was 108% (inactive).
`O=C(O)c1ccccc1Nc1cccc(OCc2ccc3ccccc3n2)c1` (10 µM) was tested, and the morphology score [1] was 0.0319 and the SARS-CoV-2 infection rate [2] was 95.5% (inactive).
For `CCOC(=O)[C@H](C)C[C@@H](Cc1ccc(-c2ccccc2)cc1)NC(=O)CCC(=O)O` [sacubitril] (10 µM), the morphology score [1] was 0.156 and the SARS-CoV-2 infection rate [2] was 102% (inactive).
In the case of `CN(C)C[C@H](O)Cn1c2ccc(Br)cc2c2cc(Br)ccc21` (racemic) [wiskostatin] (0.833333 µM), the morphology score [1] is reported as 0.146 and the SARS-CoV-2 infection rate [2] is reported as 110% (inactive).
